# Assay outcomes: PubChem, National Center for Advancing Translational Sciences (NCATS)
# HT1080NT lethal – qHTS for induction of synthetic lethality in tumor cells producing 2HG: qHTS for the HT-1080-NT fibrosarcoma cell line; HT-1080-NT fibrosarcoma viability, CellTiter-Glo ATP luminescence, 48 h; Potency, µM (highest dose often 46.1 µM), most hits filed as cytotoxic; hit rate 1.6% among 360,000;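 note: NT is the 2HG producing partner of a matched IDH1 knockdown line; nearly all actives have a fitted effect of over 55% in size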
#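 750 cells/well, RPMI + 5% FBS; 2 h settle, compound pin-transfer, 48 h at 37 degrees C. CellTiter-Glo 10 min RT, luminescence. Normalized to DMSO and media-only wells.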
# IL-1B inflam inh – qHTS for Inhibitors of Inflammasome Signaling: IL-1-beta AlphaLISA Primary Screen. THP-1 LPS/ATP IL-1B secretion, AlphaLISA, 16 h; stronger effect = lower value. activity change, % at 57.5 µM. hit rate 4.7% among 360,000; in the data active = activity change below about -50%; inconclusive = mostly about -30% to -49%
#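 THP-1 cells pretreated 1 hr with compounds (up to 57.5 uM final), then stimulated with LPS (250 ng/mL final) plus ATP (1.25 mM final); secreted IL-1B measured by AlphaLISA after 16 hr, decreased signal indicating inhibition.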
# DT40 TDP1 CPT – qHTS for Inhibitors of human tyrosyl-DNA phosphodiesterase 1 (TDP1): qHTS in cells in presence of CPT. chicken DT40 Tdp1-/-;hTDP1 cells + 20 nM CPT, ATP luminescence, 48 h. Potency, µM (highest dose often 46.2 µM), hits mostly inhibitors. hit rate 12% among 420,000. AID 686979, 2013; note: nearly all actives have a fitted effect of over 55% in size
#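 Chicken DT40 Tdp1-/- cells stably complemented with human TDP1 were seeded at 400 cells/well in medium containing 20 nM camptothecin, exposed to pin-transferred compounds, and grown at 37 °C for at least 48 hr. Viability was read as ATP luminescence.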
# DT40 TDP1 no CPT – qHTS for Inhibitors of human tyrosyl-DNA phosphodiesterase 1 (TDP1): qHTS in cells in absence of CPT | hit rate 15% among 420,000 | Potency, µM (highest dose often 46.2 µM), most hits filed as inhibitors | DT40 Tdp1-/- hTDP1 cells, no CPT, ATP luminescence, 48 h; note: nearly all actives have a fitted effect of over 55% in size
#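 DT40 Tdp1-/-;hTDP1 cells, no CPT (DMSO vehicle only), 400 cells/well; compounds pin-transferred; ≥48 hr, 37 °C; CellTiter-Glo 30 min RT dark, luminescence read.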
# HT1080 IDH1KD tx – qHTS for induction of synthetic lethality in tumor cells producing 2HG: qHTS for the HT-1080-IDH1KD cell line; HT-1080 IDH1 knockdown viability, ATP luminescence, 48 h; Potency, µM (highest dose often 46.1 µM), most hits filed as cytotoxic; hit rate 2% among 360,000; AID 686971, 2013
#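 CellTiter-Glo luminescence after 48 h compound exposure at 37 degrees C of IDH1-knockdown HT-1080 cells in 5% FBS RPMI. %Activity scaled between DMSO wells and cell-free media wells, with curves fitted and assigned curve classes.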
# 12-LOX inh – Primary qHTS assay for inhibitors of human arachidonate 12S-lipoxygenase (ALOX12): Round 2; Polyunsaturated fatty acid lipoxygenase ALOX12 (Homo sapiens), P18054; purified 12hLO, xylenol orange hydroperoxide absorbance; Potency, µM (top dose mostly 108 µM), usual class: inhibitors; hit rate 1.1% among 580,000; AID 1671190, 2021
# Target sequence (P18054 whole entry, looked up): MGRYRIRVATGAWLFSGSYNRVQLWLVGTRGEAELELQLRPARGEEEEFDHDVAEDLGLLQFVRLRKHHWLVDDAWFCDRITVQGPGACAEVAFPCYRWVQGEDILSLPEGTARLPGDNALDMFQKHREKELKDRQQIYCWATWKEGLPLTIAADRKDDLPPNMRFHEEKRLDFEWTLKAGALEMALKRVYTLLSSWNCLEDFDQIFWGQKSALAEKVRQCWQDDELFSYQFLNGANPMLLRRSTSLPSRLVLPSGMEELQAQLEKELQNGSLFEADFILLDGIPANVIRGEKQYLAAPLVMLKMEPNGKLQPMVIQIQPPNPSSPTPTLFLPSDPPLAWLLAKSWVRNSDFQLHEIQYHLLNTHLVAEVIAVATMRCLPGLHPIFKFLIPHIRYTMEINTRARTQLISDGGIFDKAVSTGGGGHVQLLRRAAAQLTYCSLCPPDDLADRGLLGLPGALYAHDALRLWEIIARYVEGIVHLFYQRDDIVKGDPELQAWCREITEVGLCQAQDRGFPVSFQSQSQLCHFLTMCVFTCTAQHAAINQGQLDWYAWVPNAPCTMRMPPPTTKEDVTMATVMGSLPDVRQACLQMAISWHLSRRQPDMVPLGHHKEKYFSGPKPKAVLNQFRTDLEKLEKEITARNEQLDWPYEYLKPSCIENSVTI
#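 Hydroperoxide product was detected by ferrous iron/xylenol orange as the 573 to 405 nm absorbance ratio. Arachidonic acid at 40 uM (final) was turned over for 30 min at room temperature by 150 nM human 12hLO, pH 7.0 Hepes buffer, after 15 min compound preincubation.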
# A number is an active result; . = inactive; ? = inconclusive; / = no result given; [ ] = dose if it differs, or a comment. The full list was thinned out, with hits kept by preference. Unless noted, calls come from the whole dose curve; as a rule, active = well fitted curve in the direction sought with a large enough effect; inconclusive = small, poorly fitted or top-dose-only effect, or another doubt; inactive = no such curve, though single readings can be large; an effect the other way counts as inactive or inconclusive.
SMILES,HT1080NT lethal,IL-1B inflam inh,DT40 TDP1 CPT,DT40 TDP1 no CPT,HT1080 IDH1KD tx,12-LOX inh
COc1cccc(-c2nc(NCCc3c[nH]c4ccc(OC)cc34)c3ccccc3n2)c1,/,/,?,?,/,.
Cc1ccccc1C(=O)OCC(=O)NCC1COc2ccccc2O1 (configuration not stated),.,.,?,18.4µM,.,.
CC(C)(C)C(C(=O)NCc1ccccc1)N1CCN(C(=O)C2CCCO2)CC1 (configuration not stated),.,.,.,.,.,.
CC(=O)c1cc(C)c(C)cc1O,/,/,/,/,/,.
Cc1nn(-c2ccccc2)c2nc(=O)n(-c3ccccc3)cc12,.,.,8.2µM,7.3µM,?,.
CC(Oc1ccc(Cl)cc1)c1ccnn1S(=O)(=O)c1ccccc1 (configuration not stated),.,.,.,.,.,.
COCCn1c(C)cc(C(=O)COC(=O)c2ccc3ncsc3c2)c1C,.,.,13µM,15µM,.,.
Cc1cccc2cc(CN(Cc3nnnn3C3CCCCC3)C3CCCC3)c3nnnn3c12,.,?,21µM,?,.,.
CCCC(=O)N(Cc1cc2cc(OC)ccc2[nH]c1=O)c1ccccc1OC,.,.,15µM,?,.,.
Cc1cc(C(=O)NCc2ccc(Cl)cc2)c2c(C)nn(-c3ccccc3)c2n1,/,/,.,.,/,.
O=C(c1ccc2c(c1)N(Cc1c(F)cccc1Cl)C(=O)c1ccccc1S2)N1CCCC1,/,/,?,23µM,/,.
CC(C)(C)c1csc(NC(=O)c2ccccc2O)n1,?,-83,.,?,?,?
CCN1c2cc(C(=O)Nc3cccc4c3CCCC4)ccc2C(=O)N2CCCCCC21 (configuration not stated),/,/,/,/,/,.
O=C(Cn1cnc2ccccc2c1=O)N1CCN(Cc2ccccc2)CC1,.,.,.,?,.,.
COc1ccc(-c2c(C)c3ccc(OC(C)=O)cc3oc2=O)cc1OC,/,/,/,/,/,.
CCOC(=O)c1ccc(N2CSC3=C(C#N)C(c4cccs4)CC(=O)N3C2)cc1 (configuration not stated),.,.,.,.,?,18µM
CNC(=O)c1cc[nH]c1C1CCCN(C(=O)c2cscn2)C1 (configuration not stated),/,/,/,/,/,.
Cc1c(Cl)cccc1NC(=O)Cn1c(=O)nc(-c2ccccc2)c2ccccc21,/,/,?,16µM,/,.
CCOc1cc(C#N)c(NC(=O)c2ccccc2)cc1OCC,/,/,/,/,/,.
CN(C)CCNC(=O)c1ccc2c(c1)N(Cc1c(F)cccc1Cl)C(=O)c1ccccc1S2,/,/,16µM,23µM,/,?
CC(=O)NCCCNC(=O)NC1CCC(C)CC1 (configuration not stated),/,/,/,/,/,.
CCOP(=O)(c1ccccc1)c1nc(-c2ccccc2Cl)oc1N1CCCCC1 (configuration not stated),?,-67,?,?,?,.
Cc1ccc(-c2nn(CC(=O)NC(C)(C)C)c(=O)c3ccccc23)cc1S(=O)(=O)N(C)C,/,/,/,/,/,.
CC(C)(C)OC(=O)C[C@@H]1C/C=C\C[C@H](CC(=O)N[C@H](CO)Cc2ccccc2)C(=O)N[C@H](Cc2ccccc2)COC1=O,.,.,.,13µM,.,?
